# Assay outcomes as filed in PubChem BioAssay.
# ALDH1A1 block: inhibitors of human aldehyde dehydrogenase 1A1; Potency, µM (top dose mostly 75.3 µM), without a hit: at the top dose activity, negative = inhibition, hits mostly inhibitors; Purified ALDH1A1, NADH fluorescence, propionaldehyde substrate; 220,000 tested, 7.3% active; AID 1030;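 further: potency means the concentration at half of the fitted maximal effect; plate controls were no enzyme wells and a reference inhibitor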
# JMJD2E inh: inhibitors of human JMJD2E histone demethylase. B2RXH2. JMJD2E catalytic domain, FDH-coupled NADH fluorescence (FDH is formaldehyde dehydrogenase). Potency, µM (doses to about 57.1 µM), without a hit: top-dose activity change, negative = inhibition, usual class: inhibitors. 230,000 tested, 1.6% active;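 further: potency means the concentration at half of the fitted maximal effect; 0% = wells with enzyme and -100% = buffer wells without enzyme; nearly all actives have a fitted effect of over 50% in size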
# Target sequence (B2RXH2 1-337 limits assumed): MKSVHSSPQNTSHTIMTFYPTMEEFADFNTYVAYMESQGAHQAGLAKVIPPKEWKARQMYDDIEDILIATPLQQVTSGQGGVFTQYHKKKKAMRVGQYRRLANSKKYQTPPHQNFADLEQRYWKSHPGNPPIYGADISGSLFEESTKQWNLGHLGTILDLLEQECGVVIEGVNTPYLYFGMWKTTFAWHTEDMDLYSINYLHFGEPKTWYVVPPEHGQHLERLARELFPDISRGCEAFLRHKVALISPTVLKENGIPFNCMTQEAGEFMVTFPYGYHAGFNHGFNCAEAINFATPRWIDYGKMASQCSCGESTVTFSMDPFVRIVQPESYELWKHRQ
# Sfp PPTase inh: Sfp phosphopantetheinyl transferase inhibition; Q9F4F7; 310,000 tested, 3.5% active; Potency, µM, inactives show largest response in the series, negative = inhibition, hits mostly inhibitors; AID 1490; Biochemical Sfp PPTase activity, qHTS; active means well fitted curve in the direction sought with a large enough effect; inconclusive means small, poorly fitted or top-dose-only effect, or another doubt; inactive means no such curve, though single readings can be large; an effect the other way counts as inactive or inconclusive;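 further: the enzyme is Sfp with the accession as filed and its product quenches rhodamine fluorescence; potency means the concentration at half of the fitted maximal effect; 0% = enzyme reaction without inhibitor and -100% = no enzyme wells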
#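 Reaction rates are the 30-min fluorescence difference (ex 525, em 598 nm) in wells containing 15 nM Sfp, 5 uM rhodamine-CoA and 12.5 uM BHQ-2-YbbR at pH 7.6 with 10 mM MgCl2.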
# NPSR antag: neuropeptide S receptor (human) antagonism, cAMP; CHO-NPSR cells, cAMP TR-FRET, antagonist mode; AID 1461; 220,000 tested, 1% active; Potency, µM (titrated, usually from 38.3 µM), inactives show at the top dose activity change, negative = inhibition, most hits filed as inhibitors; Q6W5P4; active means well fitted curve in the direction sought with a large enough effect; inconclusive means small, poorly fitted or top-dose-only effect, or another doubt; inactive means no such curve, though single readings can be large; an effect the other way counts as inactive or inconclusive; further: potency means the concentration at half of the fitted maximal effect; nearly all actives have a fitted effect of over 50% in size
# RGS12 GoLoco inh: inhibitors of human Gai1-RGS12 GoLoco interaction (red fluorophore). Gai1:RGS12 GoLoco peptide FP, rhodamine, 10 min. 230,000 tested, 0.44% active. Potency, µM (doses to about 61.6 µM), inactives show at the top dose activity, negative = inhibition, actives largely listed as inhibitors; active means well fitted inhibition curve with a large enough effect, not every such curve was filed as active; inactive means no such curve, though single readings can be large or run the other way; further: potency means the concentration at half of the fitted maximal effect; nearly all actives have a fitted effect of over 30% in size
# Target sequence (P63096 whole entry, looked up): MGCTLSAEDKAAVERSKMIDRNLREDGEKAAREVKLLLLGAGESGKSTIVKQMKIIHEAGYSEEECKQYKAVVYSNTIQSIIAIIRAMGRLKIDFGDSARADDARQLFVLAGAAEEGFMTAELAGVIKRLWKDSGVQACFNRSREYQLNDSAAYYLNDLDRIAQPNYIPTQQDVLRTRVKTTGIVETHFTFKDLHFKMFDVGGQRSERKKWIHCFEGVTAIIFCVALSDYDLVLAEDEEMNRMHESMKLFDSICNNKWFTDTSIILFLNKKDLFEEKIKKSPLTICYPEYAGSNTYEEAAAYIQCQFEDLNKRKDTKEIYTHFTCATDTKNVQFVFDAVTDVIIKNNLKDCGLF
# Coupling enz: inhibits coupling enzyme system, counter-screen for aldolase hits | AID 2472 | activity change, negative = inhibition, % at 58.2 µM, hits read low | 290,000 tested, 0.67% active | coupling enzyme system counterscreen, AmpLite Red fluorescence; in the data active means activity change below about -30%
#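 Compounds tested against the coupling enzymes alone at 57.5 uM final; readout was AmpLite Red fluorescence (525/598 nm) after 20 min at RT.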
# Active calls of the source: *; i = inactive; u = inconclusive; x = no result given; ! = repeats disagree; [ ] = dose if it differs, or a comment. Only some compounds are listed: those with a hit (about 8.5% of all), similar ones and a draw of the others. Unless noted, the call rests on the fitted dose curve; in most records, active means well fitted inhibition curve with a large enough effect (not every such curve was filed as active); inconclusive means small, poorly fitted or top-dose-only effect, or another doubt; inactive means no such curve, though single readings can be large or run the other way. Unless noted, on the % scale 0 is the no-effect control and ±100 the full control effect.
SMILES,ALDH1A1 block,JMJD2E inh,Sfp PPTase inh,NPSR antag,RGS12 GoLoco inh,Coupling enz
Cc1ccc(-c2noc(CSc3nnnn3C3CCCCC3)n2)cc1,14µM*,-4%,-6%,-16%[46.1 µM],-11%,3
Cc1cc(NC(=O)/C=C\C(=O)O)c([N+](=O)[O-])cc1C,x,-2%,24%,4%,0%,6
O=C(c1cccc(F)c1)N1CCC[C@@]2(CCN(c3cccc(-c4ccccc4)c3)C2)C1,u,x,-3%,x,9%,-2
CCCn1c2ccc(F)cc2c2nnc(NN)nc21,4.5µM*,-9%,-19%,-4%,30%,-9
N#CC1=C(N)Oc2cc3ccccc3cc2C1c1cccnc1 (configuration not stated),14µM*,2%,-29%,5%[46.1 µM],16%,-8
Cc1ccccc1CN1CCN(CC2CC2)CC1CCO (configuration not stated),x,x,8%,x,x,1
C=C1CCN(C(C(=O)O)C(C)C)S(=O)(=O)c2ccccc21 (configuration not stated),x,x,3%,x,x,6
C[C@H](O)CON1C(=O)c2ccccc2C1=O,-5%,2%,8%,x,-3%,0
COC(=O)C1=C(C(C)=O)C(c2ccc(C(=O)OC)cc2)n2nnnc2N1 (configuration not stated),-12%,6%,6%,-6%[46.1 µM],3%,1
COc1ccc(-c2cc(=O)c3c(O)c(OC)c(OC)c(OC)c3o2)cc1OC,20µM*,-15%,-5%,x,3%,0
CCCc1[nH]n(-c2nc3ccccc3s2)c(=O)c1C=NCC1CCCO1 (configuration not stated),25µM*,-7%,-16%,-30%[46.1 µM],6%,-5
Cc1ccc(S(=O)(=O)NC(CC(=O)NC2CCCC2)c2ccco2)cc1 (configuration not stated),14µM*,2%,u,-22%[46.1 µM],-7%,2
CN1C(=CC=C2C=C(I)C(=O)C(I)=C2)C(C)(C)c2ccccc21,x,0%,89µM*,u,i,18
CCOC(=O)Cn1nnnc1CN(Cc1ccc(OC)cc1)Cc1cc2cc(C)cc(C)c2[nH]c1=O,u,5%,35µM*,-14%[46.1 µM],0%,1
CC1(OC(=O)c2ccc(Cl)nc2)C(=O)C=C2C=C3CCCN3C=C2C1=O (configuration not stated),4%[13.5 µM],5.6µM*,u,9%,-8%[14.2 µM],-27
CCCC(=O)C1=C(c2ccccc2)C(C#N)(C#N)C(C#N)=C1N,u,u,28µM*,-13%[46.1 µM],25%,-15
COc1cc(C(=O)NC2CCN(Cc3nnnn3Cc3cccs3)CC2)cc(OC)c1OC,8.9µM*,-1%,-11%,-2%[46.1 µM],5%,-2
O=C(c1ccc(Oc2ccc([N+](=O)[O-])cc2Cl)cc1)N1CCCC1,22µM*,4%,u,-25%,-7%,1
N#Cc1c(NC(=O)CSc2ncnc3sccc23)oc(-c2ccco2)c1-c1ccco1,10µM*,-14%,u,-11%[46.1 µM],60%,-16
CCC(=O)NNc1nc2c(C)cccc2s1,-8%,-4%,50µM*,22%,-3%,-2
O=c1[nH]c(C2CCN(S(=O)(=O)/C=C/c3ccccc3)CC2)nc2c1nnn2Cc1ccccc1,x,x,8%,x,x,0
Cc1ccccc1-n1c(SC/C(O)=C(\C#N)c2nc3ccccc3[nH]2)nnc1-c1ccncc1,u,u,10%,9%[7.67 µM],70%,0
FC(F)(F)c1cc(-c2ccccc2)nc(N2CCCCCC2)n1,3%,-15%,4%,-1%[46.1 µM],6%,-1
CCc1nnc(NC(=O)c2ccc(-c3ccc([N+](=O)[O-])cc3Cl)o2)s1,u,4%,-19%,10%,3%,1
CCN(CC)S(=O)(=O)c1cccc(-c2n[nH]c(=S)n2Cc2ccccc2)c1,7.1µM*,u,-23%,-47%,10%,3
SMILES,ALDH1A1 block,JMJD2E inh,Sfp PPTase inh,NPSR antag,RGS12 GoLoco inh,Coupling enz
O=C(c1ccc2c(c1)OCCO2)N1CCCCC1,-12%,7%,10%,-2%[46.1 µM],-3%,3
Cc1cccc(NS(=O)(=O)c2cc(C(=O)OC(C)C(=O)NCc3ccc4c(c3)OCO4)ccc2C)c1 (configuration not stated),0%,u,22%,-6%,7%,1
COc1ccc(C(=O)NCCCNC(=O)c2cnccn2)cc1,x,x,18%,x,x,0
S=c1[nH]nc(-c2ccccn2)n1/N=C/c1c(Cl)cccc1Cl,18µM*,-7%,u,45%,0%,-3
O=C(CSCc1cccc(Br)c1)N=Nc1c(O)[nH]c2ccccc12,7.9µM*,-11%,-9%,-15%[46.1 µM],150%,x
N/C(CC(=O)Nc1cc(C(F)(F)F)ccc1Cl)=N\O,28µM*!,-4%,8%,-18%,4%[14.2 µM],-3
Cc1nc(NCCN2CCOCC2)c2nnn(Cc3ccccc3Cl)c2n1,16µM*,3%,-6%,-1%[46.1 µM],7%,0
CN(C(=O)/C=C/c1ccco1)c1ccccc1C(=O)O,-13%,u,50µM*,7%,3%,1
Cc1ccc(NC(=O)N/C=C/c2ccco2)cc1,7.9µM*,u,u,u,211%,0
Cn1c(SCC(=O)Nc2ccc3c(c2)OCCO3)nnc1C1CC1,x,x,-3%,x,x,0
N#CC1=C(SCc2ccccc2Cl)NC(=O)C(C(N)=O)C1 (configuration not stated),16µM*,2%,4%,-5%[46.1 µM],10%,13
O=C(NCc1cccnc1)c1ccc(Cl)c(Cl)c1,2%,-7%,10%,-5%[46.1 µM],0%,-1
COCCNC(=S)NNc1ccccc1[N+](=O)[O-],25µM*,-13%,10µM*,-5%,-9%,-2
Cc1ccc(N2CCN(/N=C/c3ccccc3)CC2)cc1,6%,-5%,19%,11%,9%,0
CCC(=O)Nc1ccc(NC(=O)CSc2nnc(-c3ccco3)n2C)cc1,x,x,11%,x,x,0
CCC(=O)NNc1nc2c(Cl)cccc2s1,-5%,-12%,6%,15%,13%,0
CC(=O)N[C@@H](Cc1c[nH]c2ccccc12)C(=O)OCC(=O)Nc1ccc(Cl)c(S(=O)(=O)N(C)C)c1,u,2%,13%,-21%,1%,-2
COc1ccccc1-n1cc2c([N+](=O)[O-])cc([N+](=O)[O-])cc2n1,x,x,8%,x,x,1
CCOc1ccc(CCNC(=O)c2ccc3nc(N4CCOCC4)sc3c2)cc1OCC,x,0%,7%,-4%,0%,4
CS(=O)(=O)N1CCN(c2ccccc2NC(=O)CSc2nnc(-c3ccco3)o2)CC1,13µM*,-5%,-4%,11%,-2%,0
Nc1nc(SCc2ccccc2)[nH]c(=O)c1-c1ccccc1,14µM*,-21%,-3%,9%[46.1 µM],10%,1
CCC(=O)Nc1ccccc1C(=O)C(=O)Nc1ccccc1,u,3%,-2%,18%,-11%,-3
COc1ccc(OCC(=O)N2CCN(C(=O)c3ccco3)CC2)cc1,10µM*,2%,12%,-13%[46.1 µM],-1%,2
Cc1occc1-c1nnc(SCC(=O)c2c[nH]c3ccccc23)n1C,u,2%,50µM*,-30%[46.1 µM],-3%,0
